Screening results deposited in PubChem BioAssay by National Center for Advancing Translational Sciences (NCATS).
Cruzain noTriton: qHTS Assay for Promiscuous and Specific Inhibitors of Cruzain (without detergent) | Cruzipain (Trypanosoma cruzi), P25779 | purified cruzain, Z-FR-AMC fluorescence, no detergent | Potency, µM, for inactives: max response, negative = inhibition, hits mostly inhibitors | hit rate 2.3% among 200,000 | AID 1476, 2009;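 also: plate controls were enzyme without inhibitor for no effect and buffer without enzyme for full effect; nearly all actives have a fitted effect of over 40% in size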
Target sequence (P25779 123-467 limits assumed): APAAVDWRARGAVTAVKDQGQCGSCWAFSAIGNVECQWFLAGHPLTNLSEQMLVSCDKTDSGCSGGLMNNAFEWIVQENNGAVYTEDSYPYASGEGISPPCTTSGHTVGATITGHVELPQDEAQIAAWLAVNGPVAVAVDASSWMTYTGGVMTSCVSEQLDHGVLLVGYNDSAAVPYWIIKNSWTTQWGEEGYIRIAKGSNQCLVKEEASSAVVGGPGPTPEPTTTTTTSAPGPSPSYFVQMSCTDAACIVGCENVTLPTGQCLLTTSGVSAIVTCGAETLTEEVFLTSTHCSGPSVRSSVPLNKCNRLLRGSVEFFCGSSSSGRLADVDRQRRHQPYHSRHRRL
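Purified cruzain at 1.5 nM, pre-incubated 15 min with compound at room temperature in 100 mM sodium acetate pH 5.5, 5 mM DTT, 0.00005% Triton X-100. Reaction started with 2 uM Z-FR-AMC; AMC fluorescence increase over 60 s gives rate.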
Cruzain inh Det: qHTS Assay for Promiscuous and Specific Inhibitors of Cruzain (with detergent); hit rate 0.43% among 200,000; Potency, µM, for inactives: max response, negative = inhibition, hits mostly inhibitors; AID 1478, 2009; purified cruzain, Z-FR-AMC fluorescence, 0.01% Triton;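 also: plate controls were neutral wells for no effect and buffer without enzyme for full effect; nearly all actives have a fitted effect of over 40% in size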
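Read-out: AMC fluorescence (360 nm excitation, 450 nm emission), four reads over 2 min, first-to-third difference used. Conditions: cruzain 1.5 nM, Z-FR-AMC 2 uM, pH 5.5 acetate, 5 mM DTT, 0.01% Triton X-100.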
Numbers without * were called inactive; ? = inconclusive. The list is not random: actives were taken first. Their share in the collection is about 2.6%. Calls follow the shape of the dose curve; as a rule, active = well fitted curve in the direction sought with a large enough effect; inconclusive = small, poorly fitted or top-dose-only effect, or another doubt; inactive = no such curve, though single readings can be large; an effect the other way counts as inactive or inconclusive. Potency is read from the fitted curve at half-maximal effect.

SMILES	Cruzain noTriton	Cruzain inh Det
O=C1C2=C(Nc3ccccc3SC2c2ccc(C(F)(F)F)cc2)c2ccccc21 (configuration not stated)	20µM*	-2.8%
COc1ccc(S(=O)(=O)Nc2ccccc2C(=O)NCc2ccco2)cc1Br	25.1µM*	?
Nc1nc(SCc2ccc([N+](=O)[O-])cc2)c2ncn([C@@H]3O[C@H](CO)[C@H](O)[C@H]3O)c2n1	3.9%	-4.0%
O=C(NCc1ccccc1)c1ccc2nccnc2c1	9.6%	1.3%
O=C(/C=C/c1ccc(Cl)cc1)NC(=S)Nc1ccc(N2CCOCC2)c(Cl)c1	?	-5.3%
O=C(NCCCc1nc2ccccc2n1Cc1ccc(F)cc1)C1CCCCC1	-5.8%	-6.5%
COc1cccc(OCC(=O)Nc2nnc3n2CCS3)c1	6.9%	-0.2%
Clc1ccccc1CNc1nc2ccccc2c2nc(-c3cccnc3)nn12	-1.1%	-0.6%
COc1ccc(-c2cc3c(=O)n(CC(=O)Nc4cc(F)ccc4F)ccn3n2)cc1OC	-3.8%	-0.1%
CSc1nn(Cc2ccc(C)cc2)c(N)c1S(=O)(=O)c1ccccc1	-5.7%	-10.7%
COc1ccc(NC(=O)CCCN2C(=O)CCn3nc(-c4cn(C)c5ccccc45)cc32)cc1	?	-1.3%
Cc1ccc(C(=O)NCC(=O)OC(C)C(=O)NCCC2=CCCCC2)cc1C (configuration not stated)	?	22.4µM*
CCc1nn2c(=O)cc(COC(=O)c3cccc(NC(=O)c4cccs4)c3)nc2s1	-3.1%	1.1%
O=C(CCc1ccccc1)NC1CC(=O)N(c2cccc(F)c2)C1 (configuration not stated)	5.2%	0.2%
O=C(NC(=S)Nc1ccccc1N1CCOCC1)c1ccco1	-3.8%	-6.5%
COc1ccc(C2=C(C)C(N3CCC(C(=O)Nc4ccccc4F)CC3)=NS2(=O)=O)cc1	-19.9%	-12.5%
O=[N+]([O-])c1cccc(/C=N/Nc2nc(N3CCOCC3)nc(N3CCOCC3)n2)c1	-3.3%	-3.2%
O=C(CSc1oc(-c2ccccc2)nc1S(=O)(=O)c1ccc(Cl)cc1)Nc1ccc(F)cc1	5.8%	-4.6%
CCc1ccccc1N1CSC2=C(C#N)C(c3ccccc3F)CC(=O)N2C1 (configuration not stated)	25.1µM*	-3.6%
O=C(NC(Cc1ccccc1)C(=O)Oc1ccc2c(C(F)(F)F)cc(=O)oc2c1)OCc1ccccc1 (configuration not stated)	?	11.2µM*
Cc1cccc(OCC(=O)Nc2c(C)ccc3nsnc23)c1C	-2.7%	0.5%
COc1ccc(C2=C(C)C(=O)N(Cc3ccc(C(=O)Nc4ccc(C)c(C)c4)cc3)S2(=O)=O)cc1	7.94µM*	-2.5%
Cc1ccc2nc(-c3ccc(N)cc3)sc2c1S(=O)(=O)O	20µM*	35.5µM*
CC(C)c1ccc(NC(=O)C2CCCN2S(=O)(=O)c2ccc3nc(-c4ccccc4)[nH]c3c2)cc1 (configuration not stated)	-6.4%	-5.0%
CCCC(=O)OC(C(=O)Nc1cc(C(F)(F)F)ccc1Cl)c1ccccc1 (configuration not stated)	19.3%	-5.4%
SMILES	Cruzain noTriton	Cruzain inh Det
O=S(=O)(Nc1ccc2c(c1)nc1n2CCN(Cc2ccccc2)C1)c1ccc(Cl)cc1	25.1µM*	-3.4%
O=C(Nc1ccc(NC(=O)c2ccc(S(=O)(=O)c3ccccc3)cc2)cc1)c1ccccc1	3.98µM*	14.9%
Cc1cccc(NC(=S)NC(NC(=O)c2ccco2)C(Cl)(Cl)Cl)c1 (configuration not stated)	1.7%	3.16µM*
COC(=O)C1=C(C)Nc2nc(SCc3ccccc3)[nH]c(=O)c2C1c1cccs1 (configuration not stated)	25.1µM*	-1.3%
COc1ccc(NS(=O)(=O)c2ccc(N/N=C(\C)c3ccncc3)c([N+](=O)[O-])c2)cc1	12.6µM*	-7.9%
O=C(NCc1ccccc1)C(=O)Nc1c2c(nn1-c1ccccc1)CSC2	?	-1.7%
COc1ccc(NC(=S)c2ccc(N(C)C)cc2)cc1	7.8%	-4.2%
Cc1ccccc1-c1ccc(C(=O)NCc2ccccc2)o1	8.1%	-2.4%
CCOc1ccc(N(CC)S(=O)(=O)N2CCCC(C(=O)Nc3cc(Cl)ccc3OC)C2)cc1 (configuration not stated)	-16.0%	-1.2%
O=C(Nc1nc2ccccc2s1)c1cc(-c2ccccc2)nn1-c1ccccc1	10µM*	-1.8%
O=C(NCc1ccc(F)cc1)c1cccc(N2CCCS2(=O)=O)c1	-8.5%	1.6%
COc1ccc(OC)c(NCc2cccn2-c2nnc(N3CCCCC3)s2)c1	2.3%	-2.7%
COc1ccccc1NC(=O)C1=C(C)Nc2nc(-c3ccc(N(C)C)cc3)nn2C1c1ccncc1 (configuration not stated)	?	-6.4%
Cc1ccc(NC(=O)NCCc2c(C)nn(C)c2C)cc1Cl	-1.4%	-0.6%
C=CCn1c(SCC(=O)Nc2cccc3ccccc23)nnc1-c1cnccn1	-12.0%	-8.7%
CCSc1nnc(NC(=O)c2cc3c(s2)CCCC3)s1	7.94µM*	9.2%
